Data taken from PubChem BioAssay (Tox21).
Calls of active or inactive are those of the source. Unless noted, the call rests on the fitted dose curve; in most records, active means well fitted curve in the direction sought with a large enough effect in the repeat runs; inconclusive means weak or mixed curves; inactive means no such curve, though single readings can be large; an effect the other way counts as inactive or inconclusive. Positions of bridges follow the written chain, without caps; N, C: chain ends. Non-standard residues stand in square brackets, D forms with d. Residues, ends and D or L forms follow the SMILES beside them. *: point of attachment. X2 = CC[C@H](C)CCCCC(=O)*; Dab = NCC[C@H](N)C(=O)O

Columns and labels:
[1] = qHTS assay to identify small molecule antagonists of the glucocorticoid receptor (GR) signaling pathway - cell viability counter screen (AID 720693); further: nearly all actives have a fitted effect of over 55% in size
[2] = qHTS assay for identifying genotoxic compounds that show differential cytotoxicity against isogenic chicken DT40 cell lines with known DNA damage response pathways - wild type cell line (AID 743012); further: nearly all actives have a fitted effect of over 60% in size; further: potency means the concentration at half of the fitted maximal effect
Method in brief: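 300 wt DT40 cells/well; cpd (DMSO) pintool-transferred after ~0.5 h at 37 C/5% CO2; 40 h incubation; CellTiter-Glo added, 30 min RT; luminescence read.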

[3] = qHTS assay for identifying genotoxic compounds that show differential cytotoxicity against isogenic chicken DT40 cell lines with known DNA damage response pathways - Rev3 mutant cell line (AID 743014); further: nearly all actives have a fitted effect of over 55% in size; further: potency means the concentration at half of the fitted maximal effect
[4] = qHTS assay to identify small molecule antagonists of the androgen receptor (AR) signaling pathway - cell viability counter screen (AID 743033; further: nearly all actives have a fitted effect of over 45% in size)
[5] = molecular target: Androgen receptor (Homo sapiens) (UniProt P10275); test: qHTS assay to identify small molecule antagonists of the androgen receptor (AR) signaling pathway (AID 743035; active means well fitted inhibition curve with a large enough effect in the signal ratio in the repeat runs, not every such curve was filed as active; inconclusive means weak or mixed curves, or effect the other way; inactive means no such curve, though single readings can be large or run the other way; the % refers to the signal ratio)
Sequence of Androgen receptor (Homo sapiens) (P10275 whole entry, looked up): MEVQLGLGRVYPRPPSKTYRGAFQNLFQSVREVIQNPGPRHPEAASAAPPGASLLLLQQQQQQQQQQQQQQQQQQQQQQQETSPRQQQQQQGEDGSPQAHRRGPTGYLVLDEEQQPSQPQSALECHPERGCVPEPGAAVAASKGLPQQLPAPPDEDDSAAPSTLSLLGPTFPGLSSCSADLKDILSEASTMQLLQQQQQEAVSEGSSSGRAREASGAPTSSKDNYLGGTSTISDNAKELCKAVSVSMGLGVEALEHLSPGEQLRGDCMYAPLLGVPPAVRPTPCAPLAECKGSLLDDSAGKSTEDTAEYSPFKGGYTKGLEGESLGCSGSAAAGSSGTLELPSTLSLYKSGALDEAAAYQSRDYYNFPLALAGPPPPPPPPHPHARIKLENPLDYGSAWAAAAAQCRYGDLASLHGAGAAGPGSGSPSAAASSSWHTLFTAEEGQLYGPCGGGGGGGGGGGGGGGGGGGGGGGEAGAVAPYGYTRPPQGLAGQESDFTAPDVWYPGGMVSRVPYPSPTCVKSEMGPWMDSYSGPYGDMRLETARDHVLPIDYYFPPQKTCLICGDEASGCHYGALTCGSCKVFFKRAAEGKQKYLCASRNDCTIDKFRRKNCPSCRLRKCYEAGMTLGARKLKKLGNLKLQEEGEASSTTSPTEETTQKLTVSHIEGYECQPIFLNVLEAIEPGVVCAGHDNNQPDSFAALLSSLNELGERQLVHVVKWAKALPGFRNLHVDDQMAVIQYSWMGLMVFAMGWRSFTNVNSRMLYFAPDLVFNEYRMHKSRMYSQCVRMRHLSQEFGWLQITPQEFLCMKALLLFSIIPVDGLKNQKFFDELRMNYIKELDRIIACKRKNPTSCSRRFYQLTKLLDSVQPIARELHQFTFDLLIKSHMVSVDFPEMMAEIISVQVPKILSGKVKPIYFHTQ
Method in brief: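 In this cell-based reporter screen, compounds were tested in concentration series against R1881-activated HEK293 cells expressing beta-lactamase under UAS control; after 16 h at 37C, FRET substrate was added and fluorescence read 2 h later.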

[6] = molecular target: Androgen receptor (Homo sapiens) (UniProt P10275); test: qHTS assay to identify small molecule agonists of the androgen receptor (AR) signaling pathway using the MDA cell line (AID 743040; further: nearly all actives have a fitted effect of over 20% in size)
Method in brief: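 Luciferase agonist assay: 16 h compound exposure at 37C without CO2 in MDA-kb2 AR-luc cells, whose MMTV promoter responds to both AR and GR. Luminescence measured after 30 min room-temperature incubation with ONE-Glo.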

[7] = qHTS assay to identify small molecule antagonists of the androgen receptor (AR) signaling pathway using the MDA cell line - cell viability counter screen (AID 743041; further: nearly all actives have a fitted effect of over 45% in size; further: potency means the concentration at half of the fitted maximal effect)
Method in brief: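 Viability read by CellTiter-Fluor fluorescence in the same wells as the antagonist screen, added after 15.5 h of a 16 h, 37C exposure. Human breast carcinoma MDA-kb2 AR-luc cells, compounds co-dosed with agonist R1881.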

[8] = molecular target: Androgen receptor (Homo sapiens) (UniProt P10275); test: qHTS assay to identify small molecule antagonists of the androgen receptor (AR) signaling pathway using the MDA cell line (AID 743042; further: nearly all actives have a fitted effect of over 55% in size)
Method in brief: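 Antagonist mode: compounds plus R1881 agonist added to MDA-kb2 AR-luc cells, incubated 16 h at 37C. Luciferase reporter luminescence quantified, with multiplexed CellTiter-Fluor readout for cell viability.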

[9] = qHTS assay to identify small molecule antagonists of the thyroid receptor (TR) signaling pathway (AID 743065); further: nearly all actives have a fitted effect of over 55% in size; further: potency means the concentration at half of the fitted maximal effect
Method in brief: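 Antagonism measured as loss of luciferase signal in GH3 cells stably carrying a TRE-luciferase reporter, co-treated with compound and T3 (1 nM final) for 23.5 h at 37 C. Viability was read in the same well by CellTiter-Fluor.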

[10] = test system: thyroid hormone receptor (rat, GH3 cells); test: qHTS assay to identify small molecule agonists of the thyroid receptor (TR) signaling pathway (AID 743066; calls by dose curve)
[11] = qHTS assay to identify small molecule antagonists of the estrogen receptor alpha (ER-alpha) signaling pathway - cell viability counter screen (AID 743074; calls by dose curve;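 further: HEK293 cells carrying ER-alpha-UAS-bla reporter stimulated with 17beta-estradiol; nearly all actives have a fitted effect of over 45% in size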)
Aromatase (Homo sapiens) = Aromatase (Homo sapiens) (UniProt P11511); test: qHTS assay to identify aromatase inhibitors (AID 743083); further: nearly all actives have a fitted effect of over 55% in size; further: potency means the concentration at half of the fitted maximal effect
Sequence of Aromatase (Homo sapiens) (P11511 whole entry, looked up): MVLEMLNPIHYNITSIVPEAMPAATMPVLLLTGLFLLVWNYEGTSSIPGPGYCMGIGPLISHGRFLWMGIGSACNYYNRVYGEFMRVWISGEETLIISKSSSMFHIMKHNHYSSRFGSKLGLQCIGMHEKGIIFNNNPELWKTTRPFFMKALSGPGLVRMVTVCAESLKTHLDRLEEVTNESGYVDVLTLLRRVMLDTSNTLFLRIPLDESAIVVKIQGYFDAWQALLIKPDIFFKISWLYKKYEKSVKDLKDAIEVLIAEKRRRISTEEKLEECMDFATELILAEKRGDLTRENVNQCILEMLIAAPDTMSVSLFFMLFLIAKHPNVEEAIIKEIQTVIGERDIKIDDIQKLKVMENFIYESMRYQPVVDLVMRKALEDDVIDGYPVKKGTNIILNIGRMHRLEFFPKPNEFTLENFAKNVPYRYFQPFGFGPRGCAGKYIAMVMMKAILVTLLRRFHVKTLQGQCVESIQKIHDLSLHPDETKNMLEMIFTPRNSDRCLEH

[12] = qHTS assay for identifying genotoxic compounds that show differential cytotoxicity against isogenic chicken DT40 cell lines with known DNA damage response pathways - Rad54/Ku70 mutant cell line (AID 743015); further: nearly all actives have a fitted effect of over 60% in size; further: potency means the concentration at half of the fitted maximal effect
[13] = qHTS assay to identify small molecule antagonists of the thyroid receptor (TR) signaling pathway - cell viability counter screen (AID 743064); further: nearly all actives have a fitted effect of over 50% in size; further: potency means the concentration at half of the fitted maximal effect
Method in brief: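 Same-well viability check: GH3.TRE-Luc cells stimulated with 1 nM T3 alongside test compound for 23.5 h, followed by CellTiter-Fluor fluorescence.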

[14] = molecular target: Estrogen receptor (Homo sapiens) (UniProt P03372); test: qHTS assay to identify small molecule antagonists of the estrogen receptor alpha (ER-alpha) signaling pathway (AID 743069; active means well fitted curve in the direction sought with a large enough effect in the signal ratio in the repeat runs, not every such curve was filed as active; inconclusive means weak or mixed curves, or effect the other way; inactive means no such curve, though single readings can be large or run the other way; the % refers to the signal ratio; further: potency means the concentration at half of the fitted maximal effect)
Sequence of Estrogen receptor (Homo sapiens) (P03372 whole entry, looked up): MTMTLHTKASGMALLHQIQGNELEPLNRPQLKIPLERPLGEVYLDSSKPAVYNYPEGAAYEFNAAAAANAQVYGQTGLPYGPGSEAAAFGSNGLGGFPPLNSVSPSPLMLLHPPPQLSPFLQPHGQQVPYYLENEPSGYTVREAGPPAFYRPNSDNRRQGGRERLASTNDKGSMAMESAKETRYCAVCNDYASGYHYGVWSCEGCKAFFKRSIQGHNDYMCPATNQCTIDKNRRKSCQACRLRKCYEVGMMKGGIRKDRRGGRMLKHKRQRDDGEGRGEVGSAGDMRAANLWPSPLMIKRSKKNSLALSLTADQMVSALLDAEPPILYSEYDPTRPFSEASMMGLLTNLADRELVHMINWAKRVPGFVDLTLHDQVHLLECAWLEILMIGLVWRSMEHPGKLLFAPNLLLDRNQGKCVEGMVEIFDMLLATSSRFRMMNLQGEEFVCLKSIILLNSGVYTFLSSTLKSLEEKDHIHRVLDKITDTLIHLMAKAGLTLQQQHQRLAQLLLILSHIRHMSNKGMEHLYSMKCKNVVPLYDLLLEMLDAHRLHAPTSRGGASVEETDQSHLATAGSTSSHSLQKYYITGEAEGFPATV
Method in brief: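 Antagonist mode: compounds in DMSO were co-added with 17beta-estradiol to ER-alpha-bla HEK293 cells (2% charcoal-stripped serum) and left 18 h at 37C. Reporter inhibition was measured as FRET fluorescence after 2 h LiveBLAzer substrate at room temperature.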

[15] = molecular target: Estrogen receptor (Homo sapiens) (UniProt P03372); test: qHTS assay to identify small molecule agonists of the estrogen receptor alpha (ER-alpha) signaling pathway using the BG1 cell line (AID 743079); conditions: BG1Luc4E2 cells, ERE-luciferase agonist, 22 h; activation: at 70.3 µM (top of the series); further: nearly all actives have a fitted effect of over 20% in size; further: potency means the concentration at half of the fitted maximal effect
[16] = qHTS assay to identify small molecule antagonists of the estrogen receptor alpha (ER-alpha) signaling pathway using the BG1 cell line (AID 743080; calls by dose curve;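 further: BG1 cells stimulated with 17beta-estradiol alongside compound; nearly all actives have a fitted effect of over 25% in size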)
Method in brief: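 Readout is ONE-Glo luminescence, taken 30 min at room temperature after reagent addition, preceded by a CellTiter-Fluor viability read; BG1-Luc-4E2 cells had received compound and 17beta-estradiol for 21.5 h at 37 C.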

[17] = qHTS assay to identify small molecule antagonists of the estrogen receptor alpha (ER-alpha) signaling pathway using the BG1 cell line - cell viability counter screen (AID 743081);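 further: compound given together with 17beta-estradiol as the ER stimulus; nearly all actives have a fitted effect of over 45% in size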
[18] = molecular target: Androgen receptor (Homo sapiens) (UniProt P10275); test: qHTS assay to identify small molecule agonists of the androgen receptor (AR) signaling pathway (AID 743036; active means well fitted activation curve with a large enough effect in the signal ratio in the repeat runs, with a control signal flat, not every such curve was filed as active; inconclusive means weak or mixed curves, or effect the other way; inactive means no such curve, though single readings can be large or run the other way; the % refers to the signal ratio)
Method in brief: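 Agonist activity was scored by beta-lactamase reporter fluorescence in stably transfected HEK293 cells exposed to compounds for 16 h at 37C and 5% CO2. Substrate loading took 2 h at room temperature.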

[19] = molecular target: Estrogen receptor (Homo sapiens) (UniProt P03372); test: qHTS assay to identify small molecule agonists of the estrogen receptor alpha (ER-alpha) signaling pathway (AID 743075; calls by dose curve;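 further: HEK293 GripTite cells with ER-alpha and UAS-driven beta-lactamase reporter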; further: potency means the concentration at half of the fitted maximal effect)
On the % scale 0 is the no-effect control and ±100 the full control effect.

NNc1nnc(Cc2ccncc2)c2ccccc12
active: Potency [9] 4.73 µM | Potency (Aromatase (Homo sapiens)) 13.3 µM
inactive: Potency [1] | Potency [2] | Potency [3] | Potency [4] | Potency [5] | Potency [6] | Potency [7] | Potency [8] | Potency [10] | Potency [11]

CN(C)CCC=C1c2ccccc2C(C)(C)c2ccccc21
inactive: Potency [1] | Potency [14] | Potency [15] | Potency [16] | Potency [17]
active: Potency [2] 9.44 µM | Potency [3] 13.3 µM | Potency [12] 13.3 µM | Potency [13] 13.3 µM

O=C(O)CCC/C=C\C[C@@H]1[C@@H](/C=C/[C@@H](O)COc2cccc(C(F)(F)F)c2)[C@H](O)C[C@@H]1O
inactive: Potency [1] | Potency [2] | Potency [3] | Potency [4] | Potency [5] | Potency [6] | Potency [7] | Potency [8] | Potency [13] | Potency [9] | Potency [10] | Potency [14] | Potency [11] | Potency [17] | Potency (Aromatase (Homo sapiens))
active: activation [15] 49.9%

CC(C)(C)c1ccc(CN2CCN(C(c3ccccc3)c3ccc(Cl)cc3)CC2)cc1 (stereo not drawn)
active: Potency [2] 5.31 µM | Potency [3] 4.22 µM | Potency [13] 33.5 µM | Potency [9] 21.1 µM
inactive: Potency [1] | Potency [4] | Potency [18] | Potency [6] | Potency [7] | Potency [8] | Potency [10] | Potency [19] | Potency [16] | Potency [17]

CCN(CC)CCCC(C)Nc1cc(/C=C/c2ccccc2Cl)nc2cc(Cl)ccc12 (stereo not drawn)
active: Potency [2] 26.6 µM | Potency [3] 29.8 µM | Potency [12] 29.8 µM | Potency [13] 26.6 µM | Potency [9] 29.8 µM
inactive: Potency [1] | Potency [7] | Potency [14] | Potency [11] | Potency [19] | Potency [15] | Potency [16]

CO[C@H]1C=CO[C@@]2(C)Oc3c(C)c(O)c4c(O)c(c5c(nc6cc(C)ccn65)c4c3C2=O)NC(=O)/C(C)=C\C=C[C@H](C)[C@H](O)[C@@H](C)[C@@H](O)[C@@H](C)[C@H](OC(C)=O)[C@@H]1C
active: Potency [2] 26.6 µM | Potency [3] 23.7 µM | Potency [12] 29.8 µM
inactive: Potency [1] | Potency [7] | Potency [13] | Potency [9] | Potency [10] | Potency [17]

CC[C@H](C)CCCCC(=O)N[C@@H](CCN)C(=O)N[C@H](C(=O)N[C@@H](CCN)C(=O)N[C@H]1CCNC(=O)[C@H]([C@@H](C)O)NC(=O)[C@H](CCN)NC(=O)[C@H](CCN)NC(=O)[C@H](CC(C)C)NC(=O)[C@@H](CC(C)C)NC(=O)[C@H](CCN)NC1=O)[C@@H](C)O (X2-[Dab]T[Dab][Dab][Dab][dL]L[Dab][Dab]T; lactam 4-C)
inactive: Potency [1] | Potency [2] | Potency [3] | Potency [4] | Potency [7] | Potency [13] | Potency [9] | Potency [10] | Potency [14] | Potency [11] | Potency [19] | Potency [15] | Potency [16] | Potency [17] | Potency (Aromatase (Homo sapiens))

CCOC(=O)[C@@H](N)CS
active: Potency [15] 29.8 µM
inactive: Potency [1] | Potency [2] | Potency [3] | Potency [12] | Potency [13] | Potency [9] | Potency [10] | Potency [11] | Potency [19] | Potency [16] | Potency [17] | Potency (Aromatase (Homo sapiens))

O=C(O)c1ccc(NC(=O)[C@H](Cc2ccc(O)cc2)NC(=O)c2ccccc2)cc1
inactive: Potency [1] | Potency [2] | Potency [3] | Potency [4] | Potency [5] | Potency [18] | Potency [6] | Potency [7] | Potency [8] | Potency [9] | Potency [10] | Potency [14] | Potency [11] | Potency [19] | Potency [15] | Potency [16] | Potency [17] | Potency (Aromatase (Homo sapiens))

FCOC(C(F)(F)F)C(F)(F)F
inactive: Potency [1] | Potency [2] | Potency [3] | Potency [12] | Potency [7] | Potency [13] | Potency [14] | Potency [11] | Potency [19] | Potency [15] | Potency [16] | Potency [17] | Potency (Aromatase (Homo sapiens))

O=[N+]([O-])c1ccc(Oc2ccc(N=C=S)cc2)cc1
active: Potency [2] 13.3 µM | Potency [3] 23.7 µM | Potency [12] 18.8 µM | Potency [7] 26.6 µM | Potency [9] 29.8 µM | Potency [14] 0.848 µM [inconclusive] | Potency (Aromatase (Homo sapiens)) 26.6 µM
inactive: Potency [1] | Potency [10] | Potency [11] | Potency [19]

CCN(CC)CCOCCOC(=O)C(CC)(CC)c1ccccc1
active: Potency [2] 3.35 µM | Potency [3] 1.88 µM | Potency [12] 4.73 µM | Potency [13] 26.6 µM | Potency [9] 23.7 µM
inactive: Potency [1] | Potency [7] | Potency [10] | Potency [11] | Potency (Aromatase (Homo sapiens))

CC(=O)Oc1cc(C)c(OC(C)=O)c2ccccc12
inactive: Potency [1] | Potency [7] | Potency [11] | Potency [19] | Potency [16] | Potency [17]
active: Potency [2] 21.1 µM | Potency [3] 23.7 µM | Potency [12] 23.7 µM | Potency [13] 26.6 µM | Potency [9] 23.7 µM | Potency (Aromatase (Homo sapiens)) 26.6 µM

CC(C)(C)C(=O)OCOC(=O)[C@@H]1N2C(=O)[C@@H](N=CN3CCCCCC3)[C@H]2SC1(C)C
inactive: Potency [1] | Potency [2] | Potency [3] | Potency [12] | Potency [7] | Potency [14] | Potency [11] | Potency [19] | Potency [15] | Potency [16] | Potency (Aromatase (Homo sapiens))

NC(=O)Oc1ccc(Cc2ccccc2)cc1
inactive: Potency [1] | Potency [2] | Potency [3] | Potency [12] | Potency [13] | Potency [9] | Potency [10] | Potency [14] | Potency [11] | Potency [17] | Potency (Aromatase (Homo sapiens))
active: Potency [19] 26.8 µM [activator] | Potency [15] 21.1 µM
